This note sets out measurements from PubChem BioAssay AID652175 (National Center for Advancing Translational Sciences (NCATS), 2013).

Values joined by “and” are separate entries in the source; they are usually repeats but may differ in a detail not shown here. Identical values can stand only once. Records with an inconclusive call do not appear. Active and inactive are the calls of the source. Calls come from the whole dose curve; as a rule, active = well fitted inhibition curve with a large enough effect; inconclusive = small, poorly fitted or top-dose-only effect; inactive = no such curve, though single readings can be large or run the other way.

This test is described as follows: qHTS Assay for Lipid Storage Modulators: S3 Assay against Probe and Analogs. Particulars: Drosophila S3 cells, BODIPY lipid droplet fluorescence, 18-24 h, oleic acid added to induce droplets; series mostly up to 46.1 µM; activity, negative = lipid storage inhibition: at the top concentration. The text has this: Storing lipids as a reservoir for energy or the anabolism of elementary metabolites is a common feature of probably all cells and is conserved from bacteria to humans. The universal cellular lipid storage organelle is the so-called lipid storage droplet (LD). Although ubiquitous, LDs share a simple structure composed of a hydrophobic core that harbors the storage lipids, which is shielded by a droplet-specific phospholipid monolayer to which proteins are attached. The current model of LD biogenesis involves an incorporation of the lipid core into the membrane leaflets of the endoplasmic reticulum (ER) followed by a subsequent budding-like maturation of a LD, which ultimately pinches off. Once released, LD volume can increase by localized lipogenesis or fusion of existing droplets. Storage lipids are re-mobilized enzymatically by lipase activity. Lipase regulation in the adipocyte is heavily studied and involves multiple components including catecholamine signaling, the LD-associated proteins Perilipin and comparative gene identification-58 (CGI-58) and at least two lipases named hormone sensitive lipase (HSL) and adipocyte triglyceride lipase (ATGL). LD regulation outside of the adipocyte is poorly understood and only few components are known. However, there is an urgent need to learn more about ectopic fat depots as mislocalized storage of lipids, for example in the liver or muscle, is an eminent health problem associated with insulin resistance or the metabolic syndrome. We developed a laser-scanning cytometer assay to enable 1,536-well screening and combined the results of the small molecules screen with an RNAi database based on lipid storage. In this assay we tested analogs of the probe against the original qHTS assay, which involved drosophila melanogaster cells (S3), to see if these small molecules could disrupt lipid storage. NIH Molecular Libraries Probe Production Centers Network [MLPCN] NIH Chemical Genomics Center [NCGC] MLPCN Grant: MH085686 Assay Submitter (PI): Mathias Beller, Max-Planck-Institut fur Biophysikalische Chemie
qHTS was performed with embryonic Drosophila S3 cells (Bloomington Drosophila Genomics Resource Center [DGRC]). We dispensed 4 uL of cells at 1.25 x 10^6 cells/mL into LoBase Aurora COC 1,536-well plates (black walled, clear bottom) with a bottle-valve solenoid-based dispenser (Aurora) to obtain 5,000 cells/well. Triacsin C (Sigma-Aldrich T-4540), an inhibitor of long-chain fatty acyl CoA synthetase that blocks synthesis of triglycerides, was used as a positive control for lipid under-storage. A total of 23 nL of compounds dissolved in DMSO at different concentrations were transferred to the assay plates using a Kalypsys pin tool equipped with a 1,536-pin array containing 10-nL slotted pins (FP1S10, 0.457-mm diameter, 50.8 mm long; V&P Scientific). The final DMSO concentration was 0.46%. One microliter of oleic acid at 400 uM (Calbiochem, #4954) was added to induce lipid droplet formation in the cells, and the plates were lidded with stainless steel rubber gasket lined lids containing pinholes. After 18-24 h incubation at 25 0C and 95% humidity, 4 uL of the BODIPY lipid dye 493/503 (1:2000, Molecular Probes) and the Cell Tracker Red CMTPX dye (Life Technologies, # 34552) were added to the wells to stain lipid droplets and enumerate cell number, respectively. Fluorescence was detected by excitation of the fluorophores with a 488-nm laser on an Acumen Explorer (TTP Lab Tech). The total intensity in channel 1 (500-530 nm) reflected lipid droplet accumulation. Cells were detected using channel 3 (575-640 nm) with 5-um width and 100-um depth filters. The ratio of the total intensity in PMT channel 1 over total intensity of channel 3 was also calculated. Percent activity was computed relative to an internal control (100% inhibited lipid droplet deposition due to the presence of 20 uM Triacsin C), which was added to 32 wells/plate.
On the technique in general: qHTS replaces the single test concentration by a dilution series.
For `CCOC(=O)C1CCN(C(=O)C(C)(C)NC(=O)Nc2ccc(-c3ccccc3)cc2)CC1`, the “activity, negative = lipid storage inhibition” value is -100% (inactive).

Take `O=C(NC1CCCc2c1cnn2-c1ccc(F)cc1F)c1ccncc1` (stereo not given): the “activity, negative = lipid storage inhibition” value was -80% (inactive).

As for `O=C(c1cc2sccc2n1Cc1ccccc1)N(CCc1ccc(O)c(O)c1)Cc1ccccc1`, the “activity, negative = lipid storage inhibition” value is 167% (inactive).

Regarding `COc1cc(Nc2ncc(F)c(Nc3ccc4c(n3)NC(=O)C(C)(C)O4)n2)cc(OC)c1OC`, the “activity, negative = lipid storage inhibition” value was -83.3% (inactive).

Regarding `CN(C)Cc1ccc(-c2nc3cccc4c3n2CCNC4=O)cc1`, the “activity, negative = lipid storage inhibition” value was 33.3% (inactive).

As for `CCOc1ccc(CCNC(=O)c2cc3ccccc3o2)cc1OCC`, the “activity, negative = lipid storage inhibition” value is 23.3% (inactive).

On to `C[C@@H](NCCCc1cccc(C(F)(F)F)c1)c1cccc2ccccc12`, for which the “activity, negative = lipid storage inhibition” value was -103% (inactive).

In the case of `CCOc1cc(F)c(CCNC(=O)c2cc3sccc3n2Cc2ccccc2)cc1OCC`, the Potency was 3.3 nM (active).

With `CCOc1ccc(CCNC(=O)c2cc3sccc3[nH]2)cc1OCC`, the “activity, negative = lipid storage inhibition” value was 83.3% (inactive).

Take `COc1cccc(-n2ncc3c2CCCC3NC(=O)c2ccccn2)c1` (stereo not given): the Potency is 3.7 nM (active).

For `O=C(NCCc1ccc(OCC(F)(F)F)c(OCC(F)(F)F)c1)c1cc2sccc2n1Cc1ccccc1`, the Potency was 1320 nM (active).

For `CC(C)(C)OC(=O)N1CCCCC1C(=O)NC1CCCc2c1cnn2-c1ccc(F)cc1F` (stereo not given), the “activity, negative = lipid storage inhibition” value was 26.7% (inactive).

In the case of `CCOC(=O)C1CCN(C(=O)C2(NC(=O)Nc3ccccc3Cl)CC2)CC1`, the “activity, negative = lipid storage inhibition” value was -60% (inactive).

In the case of `CCOc1ccc(CCNC(=O)c2cc3sccc3n2Cc2ccccc2)c(F)c1OCC`, the “activity, negative = lipid storage inhibition” value was -100% (inactive).

For the compound `CCn1c(C(=O)NCc2ccc(OC)c(OC)c2)cc2sccc21`, the “activity, negative = lipid storage inhibition” value was 46.7% (inactive).

As to `CCOc1ccc(CCNC(=O)C2CCCCC2)cc1OCC`, the “activity, negative = lipid storage inhibition” value was 66.7% (inactive).

For the compound `CCOc1ccc(CCNC(=O)c2ccc(C3(C(F)(F)F)N=N3)cc2)cc1OCC`, the “activity, negative = lipid storage inhibition” value is -76.7% (inactive).

Turning to `CCOC(=O)C1CCN(C(=O)C(C)(C)NC(=O)Nc2cccc(-c3csc(C)n3)c2)CC1`, the “activity, negative = lipid storage inhibition” value was 6.67% (inactive).

Turning to `O=C(NC1CCCc2c1cnn2-c1ccc(F)cc1F)c1cnon1` (stereo not given), the “activity, negative = lipid storage inhibition” value is 3.33% (inactive).

In the case of `CCOc1ccc(CCNC(=O)c2cc3sccc3n2CCN2CCOCC2)cc1OCC`, the Potency was 148 nM (active).

Turning to `Cn1c(=O)n(-c2ccc(C(C)(C)C#N)cc2)c2c3cc(-c4cnc5ccccc5c4)ccc3ncc21`, the Potency is 1180 nM (active).

Consider `CCOc1ccc(CCNC(=O)CN(C)C)cc1OCC`, for which the “activity, negative = lipid storage inhibition” value is 73.3% (inactive).

Consider `O=C(NC1CCCc2c1cnn2-c1ccc(O)cc1)c1ccccn1` (stereo not given), for which the Potency was 1.2 nM (active).

On to `CCOc1ccc(CCNC(=O)c2cccs2)cc1OCC`, for which the “activity, negative = lipid storage inhibition” value is -6.67% (inactive).

Consider `O=C(NC1CCCc2c1cnn2-c1ccc(F)cc1F)C1CCCCC1` (stereo not given), for which the “activity, negative = lipid storage inhibition” value was -93.3% (inactive).

With `Cc1ccc(NC(=O)c2ccc(CN3CCN(C)CC3)cc2)cc1Nc1nc(-c2cccnc2)cs1`, the “activity, negative = lipid storage inhibition” value was 26.7% (inactive).

Consider `CC(C)(C)OC(=O)NCCOCCOCCOc1cccc(-n2ncc3c2CCCC3NC(=O)c2ccccn2)c1` (stereo not given), for which the Potency is 18.7 nM (active).

As to `CCOc1ccc(CCNC(=O)c2cnon2)cc1OCC`, the “activity, negative = lipid storage inhibition” value was -10% (inactive).

For the compound `O=C(O)c1cccc(-c2noc(-c3ccccc3F)n2)c1`, the “activity, negative = lipid storage inhibition” value is 33.3% (inactive).

For `O=C(NC1CCCc2c1cnn2-c1ccc(F)cc1F)c1ccccc1` (stereo not given), the Potency was 20.9 nM (active) and 26.4 nM (active).

With `CCOc1ccc(CCNC(=O)c2ccc(N3N=C(C)CC3=O)cc2)cc1OCC`, the “activity, negative = lipid storage inhibition” value was 80% (inactive).

Turning to `CCOC(=O)C1CCN(C(=O)C2(NC(=O)Nc3ccccc3Cl)CCCCC2)CC1`, the Potency is 166 nM (active).

With `CCOc1ccc(CCNC(=O)c2cc3ccccc3n2Cc2cc(C)cc(C)n2)cc1OCC`, the Potency was 16.6 nM (active).

`CCn1c(C(=O)NCCc2ccc(OC)c(OC)c2)cc2sccc21`: the “activity, negative = lipid storage inhibition” value was -46.7% (inactive).

As for `CCOC(=O)C1CCN(C(=O)C(C)(C)NC(=O)Nc2ccc3sccc3c2)CC1`, the “activity, negative = lipid storage inhibition” value is -63.3% (inactive).

With `CCOc1ccc(CCNC(=O)C2=C(C)OCCO2)cc1OCC`, the “activity, negative = lipid storage inhibition” value was 150% (inactive).

`CC(NCc1ccc2c(c1)nc(NC(=O)c1ccc(-c3cn[nH]c3)s1)n2CC(C)(C)O)C(C)(C)C` (stereo not given): the “activity, negative = lipid storage inhibition” value is -30% (inactive).

For the compound `CCOC(=O)C1CCN(C(=O)C(C)(C)NC(=O)Nc2cccc(OC)c2)CC1`, the “activity, negative = lipid storage inhibition” value is -103% (inactive).

With `O=C(NCCc1ccc2c(c1)OCO2)c1cc2sccc2[nH]1`, the “activity, negative = lipid storage inhibition” value was 217% [at 38.8 µM] (inactive).

For the compound `CCOc1ccc(CCNC(=O)c2cc3c(s2)CCC3)cc1OCC`, the Potency was 332 nM (active).
